In all, about 5,500 compounds went through this assay and about 2,000 (36%) were called active. Not shown: some 18% with an inconclusive outcome. Rule as the data show it: active = normalized growth mostly below about 0.91 (no sharp cut-off); inconclusive = no clear call, values can overlap the other calls; inactive = mostly above about 0.92. This is one part of the list.
Test: chemical genetic growth profiling, strain panel (AID 1159580);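 also: tested at 20 µM; growth read once vehicle control cultures reached saturation at 30 °C; 1 = growth at the plate median or of vehicle wells; lower values mean less growth of the strain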
Details: S. cerevisiae deletion strains, growth OD

Measured: normalized growth

CCNc1nc(Cl)nc(NCC)n1
inactive: locus YAL013W, strain DEP1, stronger effect = lower value 1 | locus YAL021C, strain ccr4, stronger effect = lower value 0.983 | locus YAL026C, strain drs2, stronger effect = lower value 1 | locus YAL030W, strain snc1, stronger effect = lower value 0.992 | locus YBL061C, strain skt5, stronger effect = lower value 0.991 | locus YBR009C, strain hhf1, stronger effect = lower value 0.995 | locus YBR021W, strain FUR4, stronger effect = lower value 1.03 | locus YBR023C, strain chs3, stronger effect = lower value 0.995 | locus YBR171W, strain sec66, stronger effect = lower value 0.99 | locus YBR229C, strain ROT2, stronger effect = lower value 0.993 | locus YBR231C, strain swc5, stronger effect = lower value 0.993 | locus YBR279W, strain paf1, stronger effect = lower value 1 | locus YCL011C, strain gbp2, stronger effect = lower value 1 | locus YCL016C, strain dcc1, stronger effect = lower value 1.01 | locus YCL029C, strain bik1, stronger effect = lower value 0.999 | locus YCL061C, strain MRC1, stronger effect = lower value 0.989 | locus YCL069W, strain vba3, stronger effect = lower value 0.968 | locus YCR088W, strain abp1, stronger effect = lower value 0.995 | locus YDL005C, strain med2, stronger effect = lower value 0.988 | locus YDL035C, strain GPR1, stronger effect = lower value 1 | locus YDL040C, strain nat1, stronger effect = lower value 0.999 | locus YDL074C, strain BRE1, stronger effect = lower value 0.975 | locus YDL101C, strain DUN1, stronger effect = lower value 1.01 | locus YDL134C, strain PPH21, stronger effect = lower value 1.01 | locus YDL185W, strain tfp1, stronger effect = lower value 0.991 | locus YDL192W, strain arf1, stronger effect = lower value 1 | locus YDR001C, strain nth1, stronger effect = lower value 0.998 | locus YDR069C, strain doa4, stronger effect = lower value 0.979 | locus YDR101C, strain arx1, stronger effect = lower value 0.994 | locus YDR137W, strain rgp1, stronger effect = lower value 1.01 | locus YDR150W, strain NUM1, stronger effect = lower value 0.971 | locus YDR159W, strain sac3, stronger effect = lower value 0.979 | locus YDR162C, strain NBP2, stronger effect = lower value 0.97 | locus YDR195W, strain ref2 0.942 | locus YDR297W, strain sur2, stronger effect = lower value 0.982 | locus YDR318W, strain mcm21, stronger effect = lower value 1 | locus YDR334W, strain swr1, stronger effect = lower value 0.996 | locus YDR335W, strain msn5, stronger effect = lower value 0.989 | locus YDR388W, stronger effect = lower value 1 | locus YDR392W, strain spt3, stronger effect = lower value 1.01 | locus YDR502C, strain sam2, stronger effect = lower value 1.01 | locus YEL003W, strain gim4, stronger effect = lower value 1.01 | locus YEL037C, strain rad23, stronger effect = lower value 1 | locus YEL061C, strain CIN8 (second series), stronger effect = lower value 0.997 | locus YEL061C, strain CIN8, stronger effect = lower value 0.997 | locus YER015W, strain faa2, stronger effect = lower value 1 | locus YER016W, strain bim1, stronger effect = lower value 1.01 | locus YER110C, stronger effect = lower value 0.996 | locus YER111C, strain swi4, stronger effect = lower value 0.996 | locus YER155C, strain BEM2 (second series), stronger effect = lower value 0.973 | locus YER155C, strain BEM2, stronger effect = lower value 1 | locus YER167W, strain BCK2, stronger effect = lower value 1 | locus YFR010W, strain ubp6, stronger effect = lower value 1 | locus YGL078C, strain dbp3, stronger effect = lower value 1 | locus YGL086W, strain mad1, stronger effect = lower value 1 | locus YGL167C, strain pmr1, stronger effect = lower value 1 | locus YGL173C, strain kem1, stronger effect = lower value 0.99 | locus YGL227W, strain vid30, stronger effect = lower value 0.978 | locus YGL240W, strain doc1, stronger effect = lower value 0.986 | locus YGL248W, strain PDE1, stronger effect = lower value 1.03 | locus YGL253W, strain hxk2, stronger effect = lower value 0.993 | locus YGR078C, strain PAC10, stronger effect = lower value 0.989 | locus YGR135W, strain pre9, stronger effect = lower value 1 | locus YGR229C, strain SMI1, stronger effect = lower value 1 | locus YGR252W, strain gcn5, stronger effect = lower value 1.02 | locus YHR013C, strain ard1, stronger effect = lower value 0.998 | locus YHR027C, strain rpn1, stronger effect = lower value 1 | locus YHR030C, strain SLT2, stronger effect = lower value 0.98 | locus YHR079C, strain IRE1 (second series), stronger effect = lower value 1.01 | locus YHR094C, strain hxt1, stronger effect = lower value 1 | locus YHR129C, strain ARP1, stronger effect = lower value 0.96 | locus YHR142W, strain chs7, stronger effect = lower value 1.02 | locus YHR200W, strain rpn10, stronger effect = lower value 1.01 | locus YIL066C, strain RNR3, stronger effect = lower value 1.01 | locus YIL073C, strain SPO22, stronger effect = lower value 1.09 | locus YIL125W, strain kgd1, stronger effect = lower value 1 | locus YIR030C, strain dcg1, stronger effect = lower value 1.01 | locus YJL092W, strain hpr5, stronger effect = lower value 1 | locus YJL095W, strain BCK1 (second series), stronger effect = lower value 0.994 | locus YJL095W, strain BCK1, stronger effect = lower value 0.994 | locus YJL115W, strain asf1, stronger effect = lower value 1 | locus YJL129C, strain trk1, stronger effect = lower value 0.986 | locus YJL134W, strain LCB3, stronger effect = lower value 0.993 | locus YJL154C, strain vps35, stronger effect = lower value 0.992 | locus YJL164C, strain tpk1, stronger effect = lower value 0.999 | locus YJL166W, strain qcr8, stronger effect = lower value 0.987 | locus YJL168C, strain set2, stronger effect = lower value 1.01 | locus YJL187C, strain SWE1 (second series), stronger effect = lower value 1

Reference: PubChem BioAssay AID1159580 (chemical genetic matrix, 2015)
